According to article PMC5540273 (PLoS ONE, 2017):

Legend:
Conditions in all cases: concentration: 1 μM, replicates: in singlicate; n = 1
TLK1 = tested on: TLK1
TLK2 = tested on: TLK2
TNIK = tested on: TNIK
TNK1 = tested on: TNK1
TNK2 = tested on: TNK2
TNNI3K = tested on: TNNI3K
TRKA = tested on: T1, TRKA
T1 construct: gene NTRK1

TRKB = tested on: TRKB
TRKC = tested on: T2, TRKC
T2 construct: gene NTRK3

TRPM6 = tested on: TRPM6
TSSK1B = tested on: TSSK1B
TSSK3 = tested on: TSSK3
TTK = tested on: TTK
TXK = tested on: TXK
[1] = tested on: TYK2(JH1domain-catalytic)
[2] = tested on: TYK2(JH2domain-pseudokinase)
TYRO3 = tested on: TYRO3
ULK1 = tested on: ULK1
ULK2 = tested on: ULK2
ULK3 = tested on: ULK3
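Note: KINOMEscan kinase panel screen.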

Row | SMILES | %Inh (TLK1) [%] | %Inh (TLK2) [%] | %Inh (TNIK) [%] | %Inh (TNK1) [%] | %Inh (TNK2) [%] | %Inh (TNNI3K) [%] | %Inh (TRKA) [%] | %Inh (TRKB) [%] | %Inh (TRKC) [%] | %Inh (TRPM6) [%] | %Inh (TSSK1B) [%] | %Inh (TSSK3) [%] | %Inh (TTK) [%] | %Inh (TXK) [%] | %Inh [1] [%] | %Inh [2] [%] | %Inh (TYRO3) [%] | %Inh (ULK1) [%] | %Inh (ULK2) [%] | %Inh (ULK3) [%]
1 | Cc1cnc(N)c(/C=C/c2cncc(C(=O)NCCc3ccc(Cl)cc3Cl)c2)c1.Cl [GSK190937] | 0 | 0 | 9 | 0 | 11 | 0 | 35 | 0 | 0 | 0 | 6 | 0 | 0 | 4 | 0 | 9 | 0 | 0 | 0 | 0
2 | COc1cccc(CNC(=O)NC2CCN(c3ccnc(Nc4ccc(F)cc4)n3)C2)c1 (stereo not drawn) [GSK1379723] | 0 | 0 | 0 | 0 | 16 | 4 | 0 | 0 | 5 | 0 | 1 | 16 | 17 | 100 | 20 | 22 | 17 | 19 | 1 | 4
3 | COC(=O)c1cccc(NC(=O)NC2CCN(c3ccnc(Nc4ccc(OC)cc4)n3)C2)c1 (stereo not drawn) [GSK1379746] | 0 | 0 | 0 | 0 | 12 | 0 | 34 | 71 | 86 | 11 | 13 | 7 | 0 | 8 | 33 | 51 | 0 | 0 | 3 | 9
4 | CCn1c(-c2ccccc2)nc2cnccc21 [SB-733416] | 0 | 0 | 0 | 31 | 17 | 16 | 0 | 0 | 25 | 0 | 32 | 14 | 0 | 9 | 24 | 45 | 0 | 20 | 0 | 14
5 | Cc1ccc(-c2nc(Nc3ccncc3)c3ccccc3n2)s1 [GSK189015] | 0 | 0 | 8 | 29 | 19 | 14 | 44 | 0 | 0 | 15 | 15 | 17 | 40 | 53 | 24 | 76 | 12 | 12 | 5 | 7
6 | Cn1cnc2c(N)ncnc21 [SKF-97623] | 74 | 0 | 0 | 3 | 0 | 0 | 56 | 24 | 7 | 0 | 0 | 0 | 0 | 0 | 0 | 0 | 0 | 0 | 0 | 0
7 | Fc1ccc(-c2nc3n(c2-c2ccncc2)CCS3)cc1 [GI98581] | 0 | 0 | 18 | 0 | 11 | 2 | 11 | 0 | 17 | 23 | 0 | 22 | 0 | 0 | 8 | 11 | 0 | 2 | 0 | 0
8 | CCn1c(-c2c(N)noc2C)nc2cnccc21 [SB-737856] | 0 | 0 | 0 | 0 | 22 | 6 | 0 | 0 | 0 | 0 | 19 | 3 | 0 | 31 | 0 | 21 | 12 | 18 | 7 | 16
9 | COc1ccc(Nc2nccc(NCCNC(=O)Nc3cc(C)ccc3C)n2)cc1 [GSK1379899] | 0 | 0 | 0 | 0 | 0 | 0 | 3 | 0 | 7 | 0 | 0 | 7 | 0 | 15 | 17 | 0 | 0 | 28 | 0 | 0
10 | CC(=O)c1c(C)c2cnc(Nc3ccn(C)n3)nc2n(C2CCCC2)c1=O | 1 | 0 | 0 | 54 | 24 | 16 | 29 | 0 | 0 | 0 | 16 | 0 | 52 | 0 | 0 | 0 | 0 | 0 | 6 | 0
11 | FC(F)(F)c1ccccc1-c1cc(-c2c[nH]nc2-c2ccccn2)ccn1 [GW679396] | 0 | 0 | 18 | 1 | 0 | 0 | 39 | 0 | 0 | 3 | 1 | 4 | 0 | 0 | 0 | 0 | 13 | 0 | 0 | 0
12 | COc1ccc(Nc2nccc(N3CCC(NC(=O)C(C)c4ccc(Cl)cc4)C3)n2)cc1 (stereo not drawn) [GSK1379735] | 0 | 0 | 10 | 0 | 15 | 6 | 19 | 0 | 11 | 1 | 1 | 24 | 29 | 21 | 28 | 1 | 22 | 9 | 9 | 9
13 | Cn1cncc1C(=O)NC1CCN(c2ccnc(Nc3ccc(F)cc3)n2)C1 (stereo not drawn) [GSK1379717] | 18 | 0 | 0 | 0 | 10 | 0 | 0 | 17 | 48 | 31 | 6 | 0 | 0 | 100 | 13 | 20 | 0 | 6 | 0 | 17
14 | CSc1ccc(-c2nc3n(c2-c2ccncc2)CCC3)cc1 [SKF-105561] | 31 | 0 | 7 | 0 | 0 | 49 | 0 | 4 | 46 | 0 | 0 | 0 | 14 | 11 | 0 | 0 | 0 | 18 | 0 | 33
15 | CC(C)c1cc(-c2ccc3c(N)n[nH]c3c2)nc(N)n1 [GSK2250882] | 2 | 0 | 14 | 0 | 14 | 0 | 0 | 0 | 0 | 0 | 6 | 20 | 10 | 0 | 20 | 2 | 0 | 6 | 0 | 9
16 | COc1ccc(CSc2nnc(-c3ccc4ncsc4c3)o2)cc1C(F)(F)F | 0 | 7 | 0 | 0 | 0 | 0 | 0 | 0 | 13 | 0 | 0 | 0 | 13 | 0 | 0 | 0 | 0 | 0 | 0 | 0

Row | SMILES | %Inh (TLK1) [%] | %Inh (TLK2) [%] | %Inh (TNIK) [%] | %Inh (TNK1) [%] | %Inh (TNK2) [%] | %Inh (TNNI3K) [%] | %Inh (TRKA) [%] | %Inh (TRKB) [%] | %Inh (TRKC) [%] | %Inh (TRPM6) [%] | %Inh (TSSK1B) [%] | %Inh (TSSK3) [%] | %Inh (TTK) [%] | %Inh (TXK) [%] | %Inh [1] [%] | %Inh [2] [%] | %Inh (TYRO3) [%] | %Inh (ULK1) [%] | %Inh (ULK2) [%] | %Inh (ULK3) [%]
17 | CC(=O)c1cccc(NC(=O)NC2CCN(c3ccnc(Nc4ccc(F)cc4)n3)C2)c1 (stereo not drawn) [GSK1379710] | 12 | 25 | 3 | 0 | 7 | 5 | 56 | 69 | 81 | 32 | 39 | 32 | 23 | 16 | 26 | 22 | 0 | 2 | 4 | 10
18 | CCc1ccc(-c2ccc3c(c2)-c2n[nH]cc2S(=O)(=O)N3C)cc1 | 28 | 0 | 9 | 34 | 0 | 0 | 0 | 0 | 0 | 0 | 0 | 0 | 0 | 14 | 0 | 5 | 0 | 0 | 0 | 0
19 | CS(=O)(=O)Cc1ccc(Nc2nccc(-c3c(-c4cccc(NC(=O)C5CCCCC5)c4)nn4ncccc34)n2)cc1 [GSK350559] | 16 | 0 | 0 | 29 | 13 | 0 | 39 | 16 | 27 | 0 | 14 | 8 | 0 | 17 | 0 | 12 | 18 | 5 | 20 | 18
20 | COc1ccc(-c2coc3ccc(-c4nnc(C)o4)cc23)cc1 | 12 | 6 | 0 | 0 | 0 | 0 | 0 | 0 | 0 | 0 | 0 | 0 | 0 | 0 | 0 | 0 | 0 | 0 | 0 | 0
21 | CS(=O)(=O)CCNCc1nc(-c2ccc3ncnc(Nc4ccc5c(cnn5Cc5ccccc5)c4)c3c2)cs1.Cl.Cl [GW569716] | 0 | 0 | 0 | 0 | 18 | 0 | 0 | 73 | 40 | 0 | 0 | 1 | 3 | 3 | 22 | 57 | 0 | 0 | 0 | 0
22 | Cc1c(Cn2c(C)c(C)n3c(=O)cc(N4CCOCC4)nc23)cccc1C(F)(F)F [GSK2328680] | 0 | 0 | 0 | 0 | 13 | 0 | 12 | 0 | 21 | 0 | 11 | 7 | 0 | 20 | 5 | 4 | 0 | 9 | 0 | 14
23 | COc1cc2ncnc(Nc3cccc(Br)c3)c2cc1OC.Cl [GI230329] | 0 | 0 | 10 | 0 | 8 | 15 | 45 | 32 |  | 0 | 0 | 16 | 0 | 4 |  | 23 | 3 | 9 | 0 | 17
24 | Cc1nccc(-c2c(-c3ccc(F)cc3)ncn2CCCN2CCOCC2)n1.Cl [SB-282975] | 0 | 0 | 0 | 37 | 26 | 0 | 0 | 0 | 16 | 0 | 3 | 43 | 0 | 31 | 42 | 28 | 14 | 9 | 26 | 20
25 | Cc1ccc(NC(=O)Nc2ccc(Cl)c(C(F)(F)F)c2)cc1-c1ccc(C(=O)Nc2ccncc2)cc1 [GSK1398470] | 20 | 8 | 9 | 20 | 10 | 64 | 11 | 0 | 0 | 6 | 0 | 9 | 32 | 0 | 0 | 0 | 0 | 44 | 0 | 51
26 | Nc1ncnc2occ(-c3ccc4c(c3)CCN4C(=O)Cc3cc(F)ccc3F)c12 [GSK2645446] | 0 | 0 | 0 | 0 | 0 | 0 | 9 | 0 | 0 | 0 | 0 | 4 | 0 | 0 | 2 | 3 | 0 | 0 | 0 | 0
27 | CCCCc1nn2ncccc2c1-c1ccnc(NC2CC2)n1 [GW684374] | 15 | 7 | 0 | 0 | 0 | 0 | 0 | 6 | 0 | 25 | 0 | 9 | 0 | 0 | 6 | 32 | 0 | 0 | 0 | 0
28 | Nc1cccc(-c2ccc3c(N)n[nH]c3c2)n1 [GSK2192730] | 33 | 21 | 24 | 0 | 0 | 0 | 0 | 0 | 0 | 18 | 0 | 10 | 6 | 17 | 12 | 17 | 0 | 5 | 0 | 18
29 | CNc1nc(-c2ccc3c(N)n[nH]c3c2)cc(N2C[C@@H](C(=O)NC3CCCCC3)OC[C@H]2C)n1 [GSK2375584] | 17 | 5 | 8 | 13 | 17 | 2 | 11 | 0 | 0 | 0 | 0 | 23 | 7 | 0 | 0 | 12 | 0 | 0 | 0 | 0
30 | Cc1ccccc1Cn1ccn2c(=O)cc(N3CCOCC3)nc12 [GSK2269905] | 0 | 0 | 0 | 6 | 32 | 4 | 0 | 0 | 0 | 2 | 10 | 0 | 5 | 7 | 0 | 0 | 0 | 16 | 0 | 9
31 | COc1nccc(-c2c(-c3ccc(F)cc3)ncn2CCCN2CCOCC2)n1 [SB-282852] | 26 | 0 | 0 | 0 | 0 | 0 | 61 | 56 | 13 | 0 | 0 | 50 | 0 | 6 | 13 | 25 | 0 | 0 | 33 | 12
